Sampled rows, rich in hits. Any-hit rate of the full collection: about 2.4%.
WRN helicase inh – WRN helicase (human) inhibition; Q14191; WRN helicase unwinding, fluorescent forked duplex, kinetic; Potency, µM (highest dose often 114 µM), hits mostly inhibitors; 360,000 tested, 0.46% active; AID 651768; further: nearly all actives have a fitted effect of over 55% in size
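Kinetic red-fluorescence monitoring (525/598 nm) tracks WRN helicase activity after 100 nM fluorophore-quencher forked duplex and 2 mM ATP are added to 20 nM enzyme pretreated 15 min at room temperature with compound.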
Pol kappa inh-1 – DNA polymerase kappa (human) inhibition; purified Pol kappa, fluorescent DNA synthesis assay, 10 min; Potency, µM (titrated, usually from 107 µM), hits mostly inhibitors; 400,000 tested, 0.53% active; Q9UBT6; AID 588579
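Enzyme at 10 nM met test compounds for 15 min at room temperature. Substrate addition (50 nM final) began the reaction, which was monitored by fluorescence at 0 and 10 min.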
Pol iota inh – inhibitors of human DNA polymerase iota; Q9UNA4; Pol iota fluorescent replication assay, 10 min; Potency, µM (titrated, usually from 115 µM), most hits filed as inhibitors; 390,000 tested, 1% active; AID 588590
Target sequence (Q9UNA4 whole entry, looked up): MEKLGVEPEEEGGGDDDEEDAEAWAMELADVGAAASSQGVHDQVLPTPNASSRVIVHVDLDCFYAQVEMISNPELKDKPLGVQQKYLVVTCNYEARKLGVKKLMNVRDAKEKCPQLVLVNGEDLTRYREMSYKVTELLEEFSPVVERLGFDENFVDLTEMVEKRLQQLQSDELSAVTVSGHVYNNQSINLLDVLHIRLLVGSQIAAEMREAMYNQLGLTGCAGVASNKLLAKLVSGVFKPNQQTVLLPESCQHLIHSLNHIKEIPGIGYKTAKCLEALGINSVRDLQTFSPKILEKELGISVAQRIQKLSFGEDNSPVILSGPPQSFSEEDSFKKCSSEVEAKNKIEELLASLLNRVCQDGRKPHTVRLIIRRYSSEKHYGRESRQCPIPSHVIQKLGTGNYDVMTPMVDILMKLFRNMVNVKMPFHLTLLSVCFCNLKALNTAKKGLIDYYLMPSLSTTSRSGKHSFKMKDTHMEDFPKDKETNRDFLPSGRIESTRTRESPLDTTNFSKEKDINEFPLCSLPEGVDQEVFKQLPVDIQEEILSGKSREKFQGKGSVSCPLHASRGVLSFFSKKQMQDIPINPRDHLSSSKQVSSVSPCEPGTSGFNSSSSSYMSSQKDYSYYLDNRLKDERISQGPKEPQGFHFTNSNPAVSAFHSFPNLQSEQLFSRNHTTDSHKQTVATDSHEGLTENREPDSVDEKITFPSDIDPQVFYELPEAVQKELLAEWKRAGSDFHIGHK
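Pol iota at 10 nM preincubated 15 min with compounds at room temperature; reaction started with fluorescent substrate, 50 nM final. Fluorescence read kinetically at 0 and 10 min; buffer-only wells as negative control.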
POLB inh – blocks human DNA polymerase beta activity; P06746; Pol beta primer extension/strand displacement, fluorescence kinetic; Potency, µM (top dose mostly 114 µM), hits mostly inhibitors; 340,000 tested, 1.3% active; AID 485314
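10 nM enzyme + cpd, 15 min RT; start with substrate 50 nM final; read 0 min and after 10 min RT. Corrected, normalized data; 4-parameter Hill curve fit.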
Pol eta inh-1 – inhibitors of human DNA polymerase eta. Potency, µM (highest dose often 114 µM), actives largely listed as inhibitors. AID 588591. recombinant Pol eta, fluorescent DNA replication assay. Q9Y253. 390,000 tested, 1.2% active
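Pol eta (10 nM) was preincubated with compounds for 15 min at room temperature, after which fluorescent replication substrate (50 nM final) was added to start the reaction. Fluorescence was read kinetically at 0 and 10 min.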
FEN1 inhibitor – blocks human flap endonuclease 1; Potency, µM (series often up to 114 µM), most hits filed as inhibitors; 390,000 tested, 0.35% active; Recombinant FEN1 flap cleavage, fluorescence, 15 min; further: nearly all actives have a fitted effect of over 65% in size
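FEN1 at 10 nM, compound pretreatment for 15 min (room temperature), 50 nM final substrate to initiate; endpoint reads at 0 and 15 min; DMSO-only plates used as vehicle background.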
TbPGK inh – TbPGK inhibition, hit validation; AID 686980; 500 tested, 79% active; shares compounds with Pol kappa inh-1; TbPGK coupled GAPDH assay, Kinase-Glo luminescence; Potency, µM (top dose mostly 57.5 µM), hits mostly inhibitors; further: nearly all actives have a fitted effect of over 65% in size
Pol iota confirm – Human Pol iota inhibitor confirmatory assay | shares compounds with Pol kappa inh-1 | Potency, µM, actives largely listed as inhibitors | 1,500 tested, 77% active | Pol iota primer extension, TAMRA/BHQ fluorescence
Pol kappa inh-2 – Pol kappa (human) inhibition, cherry-pick confirmation | purified Pol-kappa, fluorescent strand-displacement substrate | Potency, µM, actives largely listed as inhibitors | 920 tested, 76% active | shares compounds with Pol eta inh-1 | AID 720501
Pol eta inh-2 – confirmation of human DNA polymerase eta inhibitors; shares compounds with Pol eta inh-1; AID 720502; 2,600 tested, 64% active; Potency, µM, most hits filed as inhibitors; Pol eta primer extension, TAMRA/BHQ fluorescence, 10 min
Hits are given with their value; [ ] = another dose, or the depositor's remark. The call rests on the fitted dose curve; in most records, active means well fitted curve in the direction sought with a large enough effect; inconclusive means small, poorly fitted or top-dose-only effect, or another doubt; inactive means no such curve, though single readings can be large; an effect the other way counts as inactive or inconclusive.

For CN(C)c1ccc(-c2ccc3c(=O)c4ccccc4n(C)c3c2)cn1 the results were WRN helicase inh inactive[11.6 µM], Pol kappa inh-1 inactive, Pol iota inh inconclusive, POLB inh inconclusive, Pol eta inh-1 20µM, FEN1 inhibitor inactive, Pol iota confirm inconclusive and Pol eta inh-2 inconclusive.
Screening COc1ccc2c(c1OC)C(=O)OC2Nc1nc(-c2cc3cc(Br)ccc3oc2=O)cs1 (stereo unspecified) returned WRN helicase inh inactive[11.6 µM], Pol kappa inh-1 inactive, Pol iota inh inconclusive, POLB inh inconclusive, Pol eta inh-1 inactive, FEN1 inhibitor inactive and Pol eta inh-2 inconclusive.
For Cc1ccc(NC(=O)/C(=C\c2ccc([N+](=O)[O-])cc2)NC(=O)c2ccccc2)cc1 the results were WRN helicase inh inactive, Pol kappa inh-1 inactive, Pol iota inh inactive, POLB inh inactive, Pol eta inh-1 inactive and FEN1 inhibitor inactive.
Screening COc1ccc(-c2cc(C(F)(F)F)c3c(n2)sc2c(O)cc(=O)[nH]c23)c(OC)c1 returned WRN helicase inh inconclusive, Pol kappa inh-1 20µM, Pol iota inh inconclusive, POLB inh 56.2µM, Pol eta inh-1 12.6µM, FEN1 inhibitor inconclusive, Pol iota confirm 67 and Pol eta inh-2 67.5.
Screening CCOc1ccccc1NC(=O)Cn1c(=O)n(Cc2ccco2)c(=O)c2ccc(C(=O)NC3CCCC3)cc21 returned Pol kappa inh-1 inactive, Pol iota inh inactive, POLB inh inactive, Pol eta inh-1 inactive and FEN1 inhibitor inactive.
For CC1=NN(c2ccc(C(=O)O)c(N)c2)C(=O)C1 the results were WRN helicase inh inactive, Pol kappa inh-1 89.1µM, Pol iota inh 1.26µM, POLB inh 10µM, Pol eta inh-1 22.4µM, FEN1 inhibitor inactive, Pol iota confirm 59.7 and Pol eta inh-2 33.8.
`O=C(COc1ccccc1Cl)Nc1ccc(OCc2cc(=O)n3ccsc3n2)cc1` gave Pol kappa inh-1 inactive, Pol iota inh inactive, POLB inh inactive, Pol eta inh-1 inactive and FEN1 inhibitor inactive.
Screening Cc1[nH]c2ccc(C(=O)N3CCN(c4ccccc4F)CC3)cc2c1C returned Pol kappa inh-1 inactive, Pol iota inh inactive, POLB inh inactive, Pol eta inh-1 inactive and FEN1 inhibitor inactive.
`COc1ccccc1C(=O)NC1(C(F)(F)F)C(=O)Nc2c1c(=O)[nH]c(=O)n2-c1ccccc1` (stereo unspecified) gave Pol kappa inh-1 inactive, Pol iota inh inactive, POLB inh inactive, Pol eta inh-1 inactive and FEN1 inhibitor inactive.
Screening COCCN(C(=O)c1cc2c(s1)CCC2)c1c(N)n(CC(C)C)c(=O)[nH]c1=O returned WRN helicase inh 45µM, Pol kappa inh-1 45µM, Pol iota inh 20µM, Pol eta inh-1 8.9µM, FEN1 inhibitor inactive, Pol iota confirm 21, Pol kappa inh-2 19 and Pol eta inh-2 48.
For COc1ccccc1NC(=O)C1=C(C)Nc2ncnn2C1c1ccc[nH]1 (stereo unspecified) the results were Pol kappa inh-1 inactive, Pol iota inh 79µM, POLB inh 16µM, Pol eta inh-1 32µM, FEN1 inhibitor inconclusive, Pol iota confirm 60 and Pol eta inh-2 60.
Screening Cc1ccc(C(=O)c2cn(Cc3ccc(Cl)cc3)c3nc(C)ccc3c2=O)cc1 returned Pol kappa inh-1 inactive, Pol iota inh inactive, POLB inh inactive, Pol eta inh-1 inactive and FEN1 inhibitor inactive.
Cc1oc(-c2ccc(Cl)cc2)cc1-c1nn2c(-c3ccoc3C)nnc2s1 was read as WRN helicase inh inconclusive, Pol kappa inh-1 inconclusive, Pol iota inh inconclusive, POLB inh 3.55µM, Pol eta inh-1 4.47µM, FEN1 inhibitor inactive, Pol iota confirm inconclusive and Pol eta inh-2 75.7.
